# The campaign covered roughly 310,000 compounds. About 2,200 (0.71%) showed an effect of 50% or more. Effects have a minus sign here. The sample holds strong results, similar compounds and a random draw of the others, so the mix is not that of the screen.
# Target: human ether-à-go-go-related gene (hERG) potassium channel (human, UniProt Q12809)
# Assay: primary screen, population patch clamp on CHO cells stably expressing hERG; higher = less effect of the substance
# Sequence of human ether-à-go-go-related gene (hERG) potassium channel (Q12809 whole entry, looked up): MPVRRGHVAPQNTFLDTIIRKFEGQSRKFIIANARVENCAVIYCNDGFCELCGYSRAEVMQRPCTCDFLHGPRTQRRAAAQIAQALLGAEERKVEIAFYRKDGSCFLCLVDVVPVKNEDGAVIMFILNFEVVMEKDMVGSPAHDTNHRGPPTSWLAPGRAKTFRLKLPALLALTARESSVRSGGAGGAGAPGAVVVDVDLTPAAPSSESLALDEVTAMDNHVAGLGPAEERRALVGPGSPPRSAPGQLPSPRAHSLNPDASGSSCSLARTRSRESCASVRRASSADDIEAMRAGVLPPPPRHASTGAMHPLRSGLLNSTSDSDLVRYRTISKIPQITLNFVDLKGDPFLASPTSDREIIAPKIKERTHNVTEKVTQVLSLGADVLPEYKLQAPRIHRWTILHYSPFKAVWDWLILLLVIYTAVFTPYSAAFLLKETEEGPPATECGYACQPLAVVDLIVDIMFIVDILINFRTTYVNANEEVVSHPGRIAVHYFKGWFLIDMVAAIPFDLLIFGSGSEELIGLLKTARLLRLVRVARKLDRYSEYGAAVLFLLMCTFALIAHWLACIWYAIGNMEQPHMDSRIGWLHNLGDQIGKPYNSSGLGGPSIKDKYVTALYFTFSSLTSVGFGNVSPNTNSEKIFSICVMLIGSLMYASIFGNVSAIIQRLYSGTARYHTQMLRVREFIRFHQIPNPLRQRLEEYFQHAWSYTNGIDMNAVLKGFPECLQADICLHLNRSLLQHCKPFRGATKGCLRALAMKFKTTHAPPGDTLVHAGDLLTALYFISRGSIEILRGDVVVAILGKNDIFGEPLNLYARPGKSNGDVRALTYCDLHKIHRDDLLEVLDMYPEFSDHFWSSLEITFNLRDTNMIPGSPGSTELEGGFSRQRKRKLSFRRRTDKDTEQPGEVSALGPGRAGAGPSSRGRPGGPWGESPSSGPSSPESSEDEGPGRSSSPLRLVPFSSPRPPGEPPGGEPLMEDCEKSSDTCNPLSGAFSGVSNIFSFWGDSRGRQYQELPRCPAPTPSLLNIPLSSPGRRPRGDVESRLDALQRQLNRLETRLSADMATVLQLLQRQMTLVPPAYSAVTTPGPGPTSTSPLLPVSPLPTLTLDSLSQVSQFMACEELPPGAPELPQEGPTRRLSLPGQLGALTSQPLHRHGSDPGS
row,SMILES,"hERG current change (%, negative = inhibition) at 1uM [%]"
1,CCCCCc1cc(=O)oc2c(C(CCN3CCCCC3)c3cc(OC)c(OC)c(OC)c3)c(OC)cc(OC)c12 (stereo not drawn),-10.6
2,O=C(/C=C/c1ccccc1)N1CCN(C(=O)c2ccco2)CC1,-13.1
3,CCN(CC)c1nc2ccccc2c(N)c1-c1ccccc1.O=C(O)C(=O)O,-53.9
4,Cc1cc(C(=O)N2CCCC(N3CCN(c4ccccc4C)CC3)C2)n(C)n1 (stereo not drawn),-87.7
5,Cc1cc(N2CCN(c3ccc([N+](=O)[O-])c4cccnc34)CC2)c2ccccc2n1,-13.9
6,C=CCn1c(=O)c(C(=O)Nc2ccc(C)cc2)c(O)c2ccccc21,15.6
7,Cc1ccc(S(=O)(=O)NC(=O)NCc2ccc(Cl)cc2)cc1,10.1
8,Cc1cc(C)cc(NC(=O)c2ccccc2NC(=O)CCC(=O)O)c1,7.41
9,Cc1ccc(C(=O)Oc2cc(C)n(C)c(=O)c2)cc1,5.86
10,O=C(NCCCN1CCOCC1)c1ccc(N2CCCC2)c([N+](=O)[O-])c1,4.41
11,CCCCCCCCCCCCOC1OC(CO)C(O)C(O)C1NC(C)=O (stereo not drawn),4.7
12,O=C(CSc1nc(O)cc(=O)[nH]1)Nc1ccc2c(c1)CCC2,18.4
13,O=C(CCCC(=O)c1ccc(F)cc1)c1ccc(F)cc1,5.62
14,CC1(C)Cc2c(C#N)c(SCC(=O)c3ccccc3)nc(N3CCOCC3)c2CS1,13
15,O=C(Nc1ccncc1)Nc1cccc(Cl)c1,6.49
16,Nc1nc(SCC(=O)c2cccs2)n[nH]1,6.15
17,O=C1CC2(CCN(C(=O)c3c(F)cccc3Cl)CC2)Oc2ccccc21,-4.7
18,CC(=O)Nc1ccc2[nH]c3ccccc3c2c1,3.08
19,CC(C)NC(=O)NS(=O)(=O)c1cnccc1NC1CC2CCC1C2 (stereo not drawn),9.06

row,SMILES,"hERG current change (%, negative = inhibition) at 1uM [%]"
1,Clc1ccc(-c2nnc(NCCN3CCCC3)c3ccccc23)cc1,-55.1
2,COCCNc1c(-c2cc3ccc(C)c(C)c3[nH]c2=O)nc2ccccn12,-77
3,COc1ccc(CCN(C)C(=O)c2ccc(S(=O)(=O)Nc3ccccc3C)cc2)cc1OC,10.8
4,Cc1cccnc1-n1c(C)nc2ccccc2c1=O,7.55
5,CCc1ccc(NC(=O)c2nc(S(=O)(=O)Cc3ccccc3)ncc2Cl)cc1,20.7
6,CC1CCN(C(=O)C2CCN(CCCc3ccccc3)CC2)CC1.O=C(O)C(=O)O,-23.5
7,COc1cccc(NC(=O)NC2(C(F)(F)F)Oc3ccccc3O2)c1,8.19
8,Cc1ccsc1/C=N/Nc1ncnc2nc[nH]c12,-2.18
9,Cc1ccccc1-c1nc2ccc(Cl)cc2c(=O)n1O,15.4
10,O=C(CCn1c(=O)[nH]c2ccccc2c1=O)NCCCN1CCN(c2cccc(Cl)c2)CC1,-30
11,O=C(CCN1CCN(c2ccccc2F)CC1)Nc1ccccc1Cl,7.43
12,Br.COC(=O)c1ccc(OCCN2C3=NCCN3c3ccccc32)cc1,-56.5
13,CCCCNC(=O)COC(=O)c1cc(C)oc1C,8.11
14,CCCCNC(=O)CCCCCNS(=O)(=O)c1ccc(Br)cc1,-26.3
15,COc1ccc(Cc2nnc(SCC(=O)Nc3ccc(C)c(Cl)c3)[nH]c2=O)cc1,5.51
16,COc1cc(NC(=O)CN2CCN(Cc3ccc4c(c3)OCO4)CC2)cc(OC)c1.O=C(O)C(=O)O,-9.16
17,Cc1[nH]c2ccccc2c1C(=O)CSc1nc2cc(S(=O)(=O)N3CCCCC3)ccc2o1,9.62
18,COc1ccccc1C(=O)Nc1ccnn1C1CCN(Cc2cnc(N(C)C)s2)CC1,-24.7
19,COc1ccc2c(c1OC)CN(C)CCc1cc3c(cc1C(O)C2)OCO3 (stereo not drawn),-0.22

row,SMILES,"hERG current change (%, negative = inhibition) at 1uM [%]"
1,CCCn1c(=N)n(CC(O)c2ccco2)c2ccccc21.Cl (stereo not drawn),-13.8
2,CC(Nc1nc(N2CCNCC2)nc2ccccc12)c1ccccc1 (stereo not drawn),-31.7
3,Clc1ccc2c(c1)C(c1ccccc1Cl)=NCc1nnc(Br)n1-2.c1ccccc1,2.57
4,CCCCCn1c(N2CCC(Cc3ccccc3)CC2)nc2c1c(=O)[nH]c(=O)n2C,11.2
5,Cn1c(-c2ccc(Br)cc2)cnc1NCc1ccc(C#N)cc1.O=C(O)C(=O)O,-77.2
6,Cc1ccc(C[n+]2c(-c3ccc(C)cc3)cc(-c3ccc(C)cc3)cc2-c2ccc(C)cc2)cc1.[O-][Cl+3]([O-])([O-])[O-],-61.7
7,CCCOC(=O)c1ccc(NC(=O)/C=C/c2cccs2)cc1,7.88
8,COc1ccc(C[C@H]2CN3C(=NC[C@@H]3Cc3ccc(O)cc3)N2CCNC(=O)c2ccc(C)c(Br)c2)cc1,-18.4
9,CC1CC(C)CN(C(=S)SCc2nc(N)nc(Nc3ccccc3)n2)C1 (stereo not drawn),7.72
10,COc1ccccc1C(=O)Nc1ccnn1C1CCN(Cc2cnn(C)c2C)CC1,-28.8
11,O=C(C1CCN(C2CCN(Cc3ccc4cc(F)ccc4n3)CC2)CC1)N1CCCC1,-78.3
12,O=C(NCCCn1ccnc1)c1cccc(Br)c1,6.56
13,NC(=O)C1CCCN(CC(O)COCc2ccc(Cl)cc2)C1.O=C(O)C(=O)O (stereo not drawn),11.5
14,COc1ccc(NC(=O)Cn2nnc(C(=O)NCCc3ccc(OC)c(OC)c3)c2N)c(OC)c1,-1.5
15,CCC1CCCCN1C(=O)c1sc2nc(C)nc(N(CC)CC)c2c1C (stereo not drawn),5.72
16,CCCOC(=O)CCCN1C(=O)/C(=C2\SC(=S)N(CCCC(=O)OCCC)C2=O)SC1=S,16
17,O=C(COC(=O)Cc1ccsc1)Nc1cccc(Cl)c1,0.601
18,FC(F)(F)c1ccccc1NC(=S)N1CCN(c2ncccn2)CC1,11.5
19,COc1ccc(NC(=O)CN2CCCCC2)cc1.O=C(O)C(=O)O,10.6
